The source of these data is PubChem BioAssay (NCATS).

Results filed as inconclusive are left out. Entries that show only a call come without a potency. Unmarked numbers belong to inactive results. Active and inactive are the calls of the source. Unless noted, calls come from the whole dose curve; as a rule, active = well fitted curve in the direction sought with a large enough effect; inconclusive = small, poorly fitted or top-dose-only effect, or another doubt; inactive = no such curve, though single readings can be large; an effect the other way counts as inactive or inconclusive.

The target of test [1] is Calcium and integrin-binding protein 1 (Homo sapiens) (UniProt Q99828). The test can be described thus: Primary qHTS for Identification of Calcium Integrin Binding Protein 1 (CIB1) Competitor (AID 1508620).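 Note: GST tagged CIB1 binding a fluorescein labelled alphaIIb integrin peptide tracer; top concentration of the series differs between compounds.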 In outline: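 Fluorescence polarization competition: CIB1-GST (1 uM final) preincubated with compound 15 min at room temperature, then FITC-labeled alphaIIb peptide (100 nM final) added for another 15 min. Polarization read at Ex 480/Em 540.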

Test [2] is described as follows: Primary qHTS for small molecule stabilizers of the endoplasmic reticulum resident proteome: Secreted ER Calcium Modulated Protein (SERCaMP) assay (AID 1508630). In outline: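 GLuc-SERCaMP-expressing SH-SY5Y cells, pretreated 16 h with compound, are challenged with thapsigargin to empty ER calcium stores; after 4 h, coelenterazine is added directly to the medium and luminescence is imaged.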

The nature of test [3]: A High-Content qHTS Against Drug Library for the Identification of Small Molecules that Inhibit DYT1 Early Onset Primary Dystonia-Associated Cell Pathology (AID 1645839; calls by dose curve; note: series mostly up to about 46 µM). The method, boiled down: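 Readout: %pathology, the punctate EGFP-TorsinA distribution from imaging, as the primary channel and cell count as the toxicity counterscreen. HEK293 Flp-In cells expressing delE TorsinA were induced with tetracycline and treated with compound for 48 h.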

Test [4] in a line: Primary qHTS for inhibitors of La Crosse Virus (LACV) - induced cell death in SH-SY5Y cells (AID 1508616).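 Note: top concentration of the series differs between compounds; higher means more rescue of cells from virus-induced death.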 The method, boiled down:
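Readout was luminescence from ATPLite 1step added after a 6-day LACV infection (0.01 MOI) of SH-SY5Y cells that had received pin-transferred compound 24 hr after seeding.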

A short description of test [5]: Counterscreen qHTS for small molecule stabilizers of the endoplasmic reticulum resident proteome: GLuc-NoTag assay (AID 1508627).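 For activity change, negative = inhibition: SH-SY5Y cells given compound then 100 nM thapsigargin to empty ER calcium; series mostly up to about 76 µM.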 Note: potency is the fitted concentration of half-maximal effect. The method, boiled down:
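SH-SY5Y cells stably expressing constitutively secreted GLuc (no SERCaMP tag) were pre-incubated 5 h, treated with compound for 19 h, then 100 nM thapsigargin for 4 h at 37C; medium GLuc read by coelenterazine luminescence.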

A short description of test [6]: Confirmatory qHTS for small molecule stabilizers of the endoplasmic reticulum resident proteome: Secreted ER Calcium Modulated Protein (SERCaMP) assay (AID 1508628).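 Note: SH-SY5Y cells given compound 16 h then thapsigargin 100 nM for 4 h; series mostly up to about 76 µM; nearly all actives have a fitted effect of over 40% in size.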 In outline: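 We seeded SH-SY5Y-GLuc-SERCaMP cells, added compounds (three concentrations in the primary run, eleven up to 76.6 uM in confirmation), incubated 16 h, depleted ER calcium with thapsigargin, and read luciferase 4 h later.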

Test [7] in a line: Cell Viability qHTS for small molecule stabilizers of the endoplasmic reticulum resident proteome (AID 1508629).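 Note: potency is the fitted concentration of half-maximal effect; compound exposure about 46 h in total before the viability read.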 Particulars: cell viability counter-screen, 100 nM thapsigargin for final 4 h.

Sequence of Calcium and integrin-binding protein 1 (Homo sapiens) (Q99828 whole entry, looked up): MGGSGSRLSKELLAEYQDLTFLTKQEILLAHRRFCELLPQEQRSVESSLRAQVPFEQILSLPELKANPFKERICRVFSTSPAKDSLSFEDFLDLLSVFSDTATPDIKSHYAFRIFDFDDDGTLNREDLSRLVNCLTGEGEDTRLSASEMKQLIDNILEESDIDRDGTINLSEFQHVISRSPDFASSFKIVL

`C[C@@H]1CC[C@@]2(OC1)O[C@H]1C[C@H]3[C@@H]4CC[C@H]5C[C@@H](O)CC[C@]5(C)[C@H]4CC(=O)[C@]3(C)[C@H]1[C@@H]2C`: the activity change, negative = inhibition in test [1] is -1.41% [at 12.4 µM]; in test [2] it was -13.5% [at 3.88 µM]. Also, the % pathology change, negative = correction in test [3] is -10% [at 4.63 µM].

`O=C(O)Cc1sc(-c2ccccc2)nc1-c1ccc(Cl)cc1`: the result in test [4] was inactive. For the same compound, the Potency entry in test [2] and in test [3] was “inactive” in each case.

`NC(=O)c1ncn([C@@H]2O[C@H](CO)[C@@H](O)[C@H]2O)c1N`: the result in test [4] and in test [1] was inactive. In addition, in test [3], the Potency result was “inactive”.

Consider `CN(C)CCCN1c2ccccc2CCc2ccccc21`, for which the Potency entry in test [5] was “inactive”.

In the case of `COc1ccc2[nH]c(S(=O)Cc3ncc(C)c(OC)c3C)nc2n1` (stereo not given), the compound was called inactive in test [4]. In addition, the Potency entry in test [2] and in test [3] was “inactive” in each case.

Consider `c1ccc(CN(CC2=NCCN2)c2ccccc2)cc1`, for which the outcome in test [4] was inactive. Moreover, the Potency result in test [2] is “inactive”.

As to `Oc1cccc(O)c1`, in test [4], the compound was called inactive. For the same compound, the Potency entry in test [2] and in test [3] was “inactive” throughout.

Turning to `CNCCC(Oc1ccc(C(F)(F)F)cc1)c1ccccc1` (stereo not given), the Potency in test [5] is 44.7 µM (active); in test [7], 25.1 µM (active). In addition, the Potency result in test [6] and in test [2] was “inactive” throughout.

Take `C[C@@H](O)[C@H](N)C(=O)O`: in test [4], the call was inactive. The Potency entry in test [3] is “inactive”.

Consider `O=C(O)c1ccccn1`, for which the call in test [4] was inactive. The Potency entry in test [2] and in test [3] was “inactive” each time.

On to `O=C1O[C@H](CO)[C@@H](O)[C@H](O)[C@H]1O`, for which the outcome in test [4] was inactive. Moreover, the Potency entry in test [2] and in test [3] was “inactive” each time.

Consider `C[C@@H]1CCN(C(=O)[C@H](CCCN=C(N)N)NS(=O)(=O)c2cccc3c2NC[C@H](C)C3)[C@@H](C(=O)O)C1`, for which the result in test [4] and in test [1] was inactive. The Potency entry in test [3] was “inactive”.

Consider `CC(=O)Oc1c(C)c(C)c2c(c1C)CC[C@@](C)(CCC[C@H](C)CCC[C@H](C)CCCC(C)C)O2`, for which the outcome in test [4] and in test [1] was inactive. Further, the Potency result in test [3] is “inactive”.

In the case of `CN1[C@@H]2CC[C@H]1CC(OC(=O)C(O)c1ccccc1)C2` (stereo not given in full), the compound was called inactive in test [4] and in test [1]. In addition, the Potency result in test [3] is “inactive”.

`CC12CCC(CC1)C(C)(C)O2`: the outcome in test [4] and in test [1] was inactive. Further, in test [3], the Potency entry was “inactive”.

Regarding `N[C@H](C(=O)O)c1ccc(O)cc1`, the result in test [4] and in test [1] was inactive. Besides, the Potency entry in test [3] is “inactive”.

With `O=C(O)[C@H](O)c1ccccc1`, the outcome in test [1] was inactive. Further, in test [3], the Potency result was “inactive”.

As to `O=S(=O)(O)NC1CCCCC1`, the compound was called inactive in test [4] and in test [1]. In addition, in test [3], the Potency result was “inactive”.
